PubChem BioAssay
Activity calls are given as the source filed them.

Tests used:
[1] = tested on: PRMT1 (protein arginine N-methyltransferase 1); assay: small molecules binding arginine methyltransferase PRMT1 – biochemical, small-molecule microarray, 635 nm fluorescence, primary screen (AID 1088); conditions: higher = more signal;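 note: binding of Prmt1 protein to compounds spotted on small-molecule microarray slides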
[2] = growth effects on S. cerevisiae YJM789 – YJM789 clinical isolate, OD600, 24 h, basal, primary screen (AID 1089); conditions: higher = more signal, called active from +8 up or from −8 down;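 note: growth of clinical yeast isolate S. cerevisiae YJM 789 seeded 1000 cells per well; test concentration not given here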
[3] = S. pombe growth modifiers, basal conditions – strain 972, OD600, 24 h, no modulator, primary screen (AID 1090);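 note: basal condition with compound alone and no growth modifier present; test concentration not given here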; conditions: S. pombe 972 growth, higher = more signal, called active from +8 up or from −8 down
[4] = budding yeast growth modifiers under rapamycin – strain BY4716, OD600, 96 h, primary screen (AID 1091); note: test concentration not given here; conditions: S. cerevisiae BY4716 + rapamycin, higher = more signal, called active from +8 up or from −8 down
[5] = target: Torsin-1A-interacting protein 2 (Homo sapiens) (UniProt Q8NFQ8); assay: small molecules binding lysate-expressed LULL1 – cell lysate, human LULL1 lysate, 635/667 nm fluorescence, primary screen (AID 1092); conditions: small-molecule microarray, hLULL1 lysate binding, 635 nm fluorescence; higher = more signal;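 note: probe is lysate of COS7 cells overexpressing human LULL1; score merges per-feature 667 nm fluorescence with signal-to-noise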
Torsin-1A-interacting protein 2 (Homo sapiens), sequence (Q8NFQ8 whole entry, looked up): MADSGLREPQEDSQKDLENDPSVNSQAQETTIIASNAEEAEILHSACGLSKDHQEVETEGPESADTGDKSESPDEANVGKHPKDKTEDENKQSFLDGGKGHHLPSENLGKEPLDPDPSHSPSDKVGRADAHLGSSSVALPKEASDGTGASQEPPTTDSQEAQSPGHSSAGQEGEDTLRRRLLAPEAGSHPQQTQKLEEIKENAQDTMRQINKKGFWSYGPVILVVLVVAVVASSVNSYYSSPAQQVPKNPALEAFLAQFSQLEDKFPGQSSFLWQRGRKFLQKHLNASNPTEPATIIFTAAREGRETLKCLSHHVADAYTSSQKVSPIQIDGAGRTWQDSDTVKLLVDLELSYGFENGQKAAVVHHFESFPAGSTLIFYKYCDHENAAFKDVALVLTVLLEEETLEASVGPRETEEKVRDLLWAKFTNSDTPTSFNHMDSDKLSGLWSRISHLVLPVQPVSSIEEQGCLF

[6] = optical density change of DRC41 E. coli – strain DRC41, OD650, 24 h, E. coli filamentation project, primary screen (AID 1093);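 note: MC1000 strain lacking acrAB efflux and sulA so SOS filamentation is blocked; test concentration not given here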; conditions: E. coli DRC41 growth, higher = more signal, called active from +8 up or from −8 down
[7] = probe aLefty2 binding to arrayed compounds – biochemical, biotinylated probe, 635/667 nm fluorescence, primary screen (AID 1094); conditions: small-molecule microarray, higher = more signal;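 note: score merges spot fluorescence near 667 nm with spot signal-to-noise ratio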
[8] = tested on: Noggin (protein binding on small-molecule microarray); assay: small molecules binding Noggin protein – biochemical, 635/667 nm fluorescence, primary screen (AID 1095); conditions: 635 nm fluorescence, higher = more signal;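 note: score merges 667 nm feature fluorescence with signal to noise over triplicate slides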
[9] = target: Neurogenic locus notch homolog protein 3 (Homo sapiens) (UniProt Q9UM47); assay: small molecules binding NOTCH3 protein – biochemical, 635/667 nm fluorescence, primary screen (AID 1096); conditions: small-molecule microarray, 635 nm fluorescence, higher = more signal
Neurogenic locus notch homolog protein 3 (Homo sapiens), sequence (Q9UM47 whole entry, looked up): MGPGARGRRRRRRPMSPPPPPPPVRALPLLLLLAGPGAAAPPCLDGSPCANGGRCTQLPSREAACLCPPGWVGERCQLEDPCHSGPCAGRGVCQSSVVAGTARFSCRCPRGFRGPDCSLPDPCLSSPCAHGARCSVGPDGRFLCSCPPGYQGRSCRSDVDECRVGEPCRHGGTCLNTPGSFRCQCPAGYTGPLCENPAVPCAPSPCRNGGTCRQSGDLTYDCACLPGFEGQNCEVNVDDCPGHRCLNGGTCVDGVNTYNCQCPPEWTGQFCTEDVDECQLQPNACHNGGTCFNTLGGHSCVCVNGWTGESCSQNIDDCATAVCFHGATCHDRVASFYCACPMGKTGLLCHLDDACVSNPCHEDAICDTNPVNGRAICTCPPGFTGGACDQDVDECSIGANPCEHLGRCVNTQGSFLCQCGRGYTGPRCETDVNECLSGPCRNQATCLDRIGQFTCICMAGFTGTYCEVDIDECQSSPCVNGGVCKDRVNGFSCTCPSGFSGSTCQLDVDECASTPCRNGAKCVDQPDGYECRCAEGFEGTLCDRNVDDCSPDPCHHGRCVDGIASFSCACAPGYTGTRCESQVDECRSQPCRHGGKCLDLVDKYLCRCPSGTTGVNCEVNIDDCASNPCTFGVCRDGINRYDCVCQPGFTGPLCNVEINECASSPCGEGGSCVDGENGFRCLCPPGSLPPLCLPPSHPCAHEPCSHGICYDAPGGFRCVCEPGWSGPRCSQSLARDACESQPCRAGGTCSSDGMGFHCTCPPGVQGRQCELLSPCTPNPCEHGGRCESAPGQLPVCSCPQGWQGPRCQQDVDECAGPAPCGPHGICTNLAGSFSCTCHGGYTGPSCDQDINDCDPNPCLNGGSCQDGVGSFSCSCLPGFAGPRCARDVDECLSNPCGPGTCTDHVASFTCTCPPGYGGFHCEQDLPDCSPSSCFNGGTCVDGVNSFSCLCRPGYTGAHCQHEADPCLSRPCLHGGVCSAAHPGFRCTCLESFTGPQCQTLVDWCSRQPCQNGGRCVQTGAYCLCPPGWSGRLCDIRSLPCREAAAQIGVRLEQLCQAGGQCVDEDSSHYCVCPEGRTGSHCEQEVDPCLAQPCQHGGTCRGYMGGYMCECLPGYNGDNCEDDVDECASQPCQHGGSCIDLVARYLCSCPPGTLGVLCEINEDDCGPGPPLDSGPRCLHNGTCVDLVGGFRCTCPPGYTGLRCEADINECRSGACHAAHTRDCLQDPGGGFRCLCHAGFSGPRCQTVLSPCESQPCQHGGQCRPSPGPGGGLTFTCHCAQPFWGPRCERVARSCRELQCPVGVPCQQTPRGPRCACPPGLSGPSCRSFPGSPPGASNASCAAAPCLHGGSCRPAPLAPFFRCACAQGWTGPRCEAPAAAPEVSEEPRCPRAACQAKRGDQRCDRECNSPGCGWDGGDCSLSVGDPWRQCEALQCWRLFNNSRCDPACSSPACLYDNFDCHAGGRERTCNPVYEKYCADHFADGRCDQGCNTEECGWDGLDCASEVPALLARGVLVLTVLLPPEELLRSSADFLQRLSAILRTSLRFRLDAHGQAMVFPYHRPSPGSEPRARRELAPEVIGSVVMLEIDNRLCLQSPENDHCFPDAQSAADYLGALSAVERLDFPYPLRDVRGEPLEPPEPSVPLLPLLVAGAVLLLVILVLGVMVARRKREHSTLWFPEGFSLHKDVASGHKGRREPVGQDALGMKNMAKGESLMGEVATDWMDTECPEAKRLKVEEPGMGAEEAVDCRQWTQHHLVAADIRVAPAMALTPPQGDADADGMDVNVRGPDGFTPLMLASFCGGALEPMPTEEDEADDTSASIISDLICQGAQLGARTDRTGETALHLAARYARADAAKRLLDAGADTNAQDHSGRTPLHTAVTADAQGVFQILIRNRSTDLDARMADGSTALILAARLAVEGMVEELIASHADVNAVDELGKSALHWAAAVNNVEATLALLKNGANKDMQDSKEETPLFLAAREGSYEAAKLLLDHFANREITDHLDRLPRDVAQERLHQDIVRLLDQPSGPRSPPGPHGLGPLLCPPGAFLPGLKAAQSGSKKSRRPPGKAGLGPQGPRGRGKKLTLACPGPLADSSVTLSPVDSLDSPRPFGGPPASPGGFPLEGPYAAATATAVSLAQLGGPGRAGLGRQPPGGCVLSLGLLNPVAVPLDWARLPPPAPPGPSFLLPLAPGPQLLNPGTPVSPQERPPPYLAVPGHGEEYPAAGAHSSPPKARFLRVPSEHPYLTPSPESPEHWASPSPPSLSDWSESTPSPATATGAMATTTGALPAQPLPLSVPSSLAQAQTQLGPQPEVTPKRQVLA

[10] = probe aEGFR binding to arrayed compounds – biochemical, biotinylated probe, 635/667 nm fluorescence, primary screen (AID 1097); conditions: small-molecule microarray, higher = more signal;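 note: probe is a biotinylated anti-EGFR antibody binding compounds printed on slides; score combines fluorescence near 667 nm and signal to noise of each spot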
[11] = tested on: Plasmodium falciparum Sir2 (PF13_0152, Sir2A); assay: Plasmodium falciparum Sir2A binding compounds – biochemical, small-molecule microarray, 635 nm fluorescence, primary screen (AID 1098); conditions: fluorescence 635 nm, higher = more signal;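 note: score merges spot fluorescence intensity with its signal-to-noise ratio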
[12] = probe aDKK1 binding to arrayed compounds – biochemical, biotinylated probe, 635/667 nm fluorescence, primary screen (AID 1099); conditions: small-molecule microarray, higher = more signal;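 note: score merges 667nm spot fluorescence with signal to noise across triplicate slides; reference of the scale not given here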
[13] = probe aCHRDL2 binding to arrayed compounds – biochemical, biotinylated probe, 635/667 nm fluorescence, primary screen (AID 1100); conditions: small-molecule microarray, higher = more signal
[14] = change in splice reporter luminescence, either direction, cell-based, HEK293, spliceosome inhibition project, primary screen (AID 1101); conditions: HEK293 splicing luciferase reporter, 24 h, higher = more signal, called active from +8 up or from −8 down;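 note: HEK293 cells carrying a splicing-competent luciferase reporter gene; test concentration not given here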
[15] = target: Fibroblast growth factor 10 (Homo sapiens) (UniProt O15520); assay: compounds binding fibroblast growth factor 10 – biochemical, small-molecule microarray, 635 nm fluorescence, primary screen (AID 1102); conditions: FGF10 binding, fluorescence 635 nm, higher = more signal
Fibroblast growth factor 10 (Homo sapiens), sequence (O15520 whole entry, looked up): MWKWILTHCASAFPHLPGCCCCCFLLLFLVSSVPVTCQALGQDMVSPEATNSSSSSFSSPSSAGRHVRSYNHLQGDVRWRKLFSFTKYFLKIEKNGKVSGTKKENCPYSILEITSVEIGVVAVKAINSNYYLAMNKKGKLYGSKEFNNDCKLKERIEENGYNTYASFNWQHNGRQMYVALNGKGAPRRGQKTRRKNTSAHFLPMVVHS

[16] = tested on: glycogen synthase kinase-3 (GSK3A per assay name; protocol says GSK3B); assay: compounds binding glycogen synthase kinase-3 – biochemical, small-molecule microarray, 635 nm fluorescence, GSK3A, primary screen (AID 1103); conditions: fluorescence 635 nm, higher = more signal; note: the record names both GSK3A and GSK3B
[17] = target: Epidermal growth factor receptor (Homo sapiens) (UniProt P00533); assay: compounds binding epidermal growth factor receptor – biochemical, small-molecule microarray, 635 nm fluorescence, primary screen (AID 1104); conditions: EGFR binding, higher = more signal;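 note: score merges 667 nm emission intensity with spot signal to noise over triplicate slides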
Epidermal growth factor receptor (Homo sapiens), sequence (P00533 whole entry, looked up): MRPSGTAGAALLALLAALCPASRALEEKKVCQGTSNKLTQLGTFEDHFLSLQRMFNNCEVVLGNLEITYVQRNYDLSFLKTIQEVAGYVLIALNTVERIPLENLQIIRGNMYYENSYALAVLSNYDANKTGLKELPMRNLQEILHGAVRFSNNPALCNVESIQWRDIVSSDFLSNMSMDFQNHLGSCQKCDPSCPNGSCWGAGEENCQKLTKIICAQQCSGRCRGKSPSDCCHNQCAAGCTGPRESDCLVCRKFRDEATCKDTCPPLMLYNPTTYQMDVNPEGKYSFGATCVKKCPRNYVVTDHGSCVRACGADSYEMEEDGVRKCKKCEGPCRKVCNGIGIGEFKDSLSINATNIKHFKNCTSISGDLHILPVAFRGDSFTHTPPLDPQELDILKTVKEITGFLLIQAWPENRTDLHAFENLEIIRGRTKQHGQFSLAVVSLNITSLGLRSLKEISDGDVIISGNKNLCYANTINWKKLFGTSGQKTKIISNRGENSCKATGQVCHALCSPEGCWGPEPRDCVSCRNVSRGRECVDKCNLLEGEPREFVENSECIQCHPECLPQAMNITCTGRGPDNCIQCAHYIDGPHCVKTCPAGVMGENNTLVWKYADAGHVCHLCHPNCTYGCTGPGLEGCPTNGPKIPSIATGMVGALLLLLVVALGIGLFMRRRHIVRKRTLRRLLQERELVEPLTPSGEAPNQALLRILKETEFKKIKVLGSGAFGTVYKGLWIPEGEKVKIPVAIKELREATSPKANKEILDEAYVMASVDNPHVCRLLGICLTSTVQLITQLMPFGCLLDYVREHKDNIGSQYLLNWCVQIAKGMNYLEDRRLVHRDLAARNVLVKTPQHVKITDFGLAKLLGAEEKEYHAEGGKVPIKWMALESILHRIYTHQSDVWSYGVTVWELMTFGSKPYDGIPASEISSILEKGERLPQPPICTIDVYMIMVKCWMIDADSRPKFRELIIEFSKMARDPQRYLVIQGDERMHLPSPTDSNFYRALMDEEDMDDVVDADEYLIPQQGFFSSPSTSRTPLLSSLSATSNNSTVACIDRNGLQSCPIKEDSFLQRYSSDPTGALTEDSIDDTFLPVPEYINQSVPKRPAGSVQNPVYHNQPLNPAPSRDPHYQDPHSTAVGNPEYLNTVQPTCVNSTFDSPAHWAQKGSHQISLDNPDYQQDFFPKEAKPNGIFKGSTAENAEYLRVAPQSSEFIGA

[18] = target: Follistatin-related protein 3 (Homo sapiens) (UniProt O95633); assay: compounds binding follistatin-related protein 3 – biochemical, small-molecule microarray, 635 nm fluorescence, primary screen (AID 1105); conditions: FSTL3 binding, higher = more signal;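 note: score merges emission near 667 nm and signal to noise per printed spot across three slides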
Follistatin-related protein 3 (Homo sapiens), sequence (O95633 whole entry, looked up): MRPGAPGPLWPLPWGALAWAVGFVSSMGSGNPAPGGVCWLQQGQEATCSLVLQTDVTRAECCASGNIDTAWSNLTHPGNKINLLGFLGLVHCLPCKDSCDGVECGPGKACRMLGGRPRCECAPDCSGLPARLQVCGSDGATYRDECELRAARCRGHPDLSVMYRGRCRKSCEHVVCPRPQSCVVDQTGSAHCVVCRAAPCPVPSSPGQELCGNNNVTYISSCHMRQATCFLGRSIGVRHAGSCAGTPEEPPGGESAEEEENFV

[19] = target: Dickkopf-related protein 1 (Homo sapiens) (UniProt O94907); assay: small molecules binding DKK1 protein – biochemical, small-molecule microarray, 635 nm fluorescence scan, primary screen (AID 1106); conditions: higher = more signal;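 note: score merges emission near 667 nm with signal to noise over three replicate slides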
Dickkopf-related protein 1 (Homo sapiens), sequence (O94907 whole entry, looked up): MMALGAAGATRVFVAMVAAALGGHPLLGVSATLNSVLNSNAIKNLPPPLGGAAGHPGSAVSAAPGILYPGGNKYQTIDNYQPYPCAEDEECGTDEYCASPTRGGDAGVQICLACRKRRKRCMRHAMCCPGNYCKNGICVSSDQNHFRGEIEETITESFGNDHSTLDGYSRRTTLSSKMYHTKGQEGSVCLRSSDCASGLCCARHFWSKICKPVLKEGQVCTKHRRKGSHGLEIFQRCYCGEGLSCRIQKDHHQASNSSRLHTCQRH

[20] = tested on: Inhibin beta A chain (activin A); assay: small molecules binding activin A – biochemical, small-molecule microarray, 635 nm fluorescence scan, primary screen (AID 1107); conditions: INHBA, higher = more signal;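 note: mouse activin A protein probed at 4.33 µg/mL on printed slides; score merges bound-protein fluorescence near 667 nm with spot signal-to-noise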

SMILES: COc1ccc(C(=O)Nc2ccc(CN3C(=O)[C@]4(O[C@H](CC(=O)N5CCC[C@H]5CO)[C@@H]([Si](C)(C)c5ccc(OC)cc5)[C@@H]4C)c4ccccc43)cc2)cc1
- composite z-score [1]: 1.54
- z-score [2]: -0.676 (inactive)
- z-score [3]: 0.173 (inactive)
- z-score [4]: -0.539 (inactive)
- composite z-score [5]: 2.57
- z-score [6]: -0.481 (inactive)
- composite z-score [7]: -0.124
- composite z-score [8]: 1.35
- composite z-score [9]: 1.1
- composite z-score [10]: -0.12
- composite z-score [11]: 1.46
- composite z-score [12]: -0.314
- composite z-score [13]: 0.0167
- z-score [14]: 1.76 (inactive)
- composite z-score [15]: 0.679
- composite z-score [16]: 0.573
- composite z-score [17]: 0.352
- composite z-score [18]: 0.683
- composite z-score [19]: 0.545
- composite z-score [20]: 0.0938

SMILES: CO[C@H]1O[C@H](CO)[C@@H](OC(=O)Nc2cccc(F)c2)[C@H](OC(=O)Nc2ccccc2)[C@H]1OC(=O)Nc1ccccc1
- composite z-score [1]: 1.54
- z-score [2]: 1.63 (inactive)
- z-score [3]: 1.1 (inactive)
- z-score [4]: 5.68 (inactive)
- composite z-score [5]: 3.37
- z-score [6]: -0.168 (inactive)
- composite z-score [7]: -0.0285
- composite z-score [8]: 0.828
- composite z-score [9]: 1.11
- composite z-score [10]: 0.0778
- composite z-score [11]: 1.46
- composite z-score [12]: -0.0312
- composite z-score [13]: 0.55
- z-score [14]: -0.0505 (inactive)
- composite z-score [15]: 1.52
- composite z-score [16]: 1.35
- composite z-score [17]: 0.162
- composite z-score [18]: 1.49
- composite z-score [19]: 0.18
- composite z-score [20]: 0.417

SMILES: Cc1ccc(S(=O)(=O)N2C[C@@H](C(=O)O)[C@H](Sc3ccccc3)C[C@H]2c2ccccc2)cc1
- composite z-score [1]: 1.55
- z-score [2]: -0.552 (inactive)
- z-score [3]: 0.972 (inactive)
- z-score [4]: -0.727 (inactive)
- composite z-score [5]: 3.41
- z-score [6]: -0.385 (inactive)
- composite z-score [7]: 0.237
- composite z-score [8]: 0.228
- composite z-score [9]: 0.988
- composite z-score [10]: 0.0478
- composite z-score [11]: 1.47
- composite z-score [12]: 0.707
- composite z-score [13]: 0.999
- z-score [14]: 1.64 (inactive)
- composite z-score [15]: 1.15
- composite z-score [16]: 0.586
- composite z-score [17]: 0.14
- composite z-score [18]: 1.29
- composite z-score [19]: -0.503
- composite z-score [20]: 0.49

SMILES: O=C1[C@H]2C=C(Br)[C@H](C[C@@H]2OCCCCCCO)[C@@]12CO2
- composite z-score [1]: -0.729
- z-score [2]: 0.335 (inactive)
- z-score [3]: -1.29 (inactive)
- z-score [4]: 1.32 (inactive)
- composite z-score [5]: -0.283
- z-score [6]: -1.74 (inactive)
- composite z-score [7]: 0.0183
- composite z-score [8]: 0.387
- composite z-score [9]: -0.615
- composite z-score [10]: -0.131
- composite z-score [11]: 1.21
- composite z-score [12]: -0.142
- composite z-score [13]: -0.0272
- z-score [14]: 0.428 (inactive)
- composite z-score [15]: -0.117
- composite z-score [16]: -0.363
- composite z-score [17]: -0.0491
- composite z-score [18]: -0.154
- composite z-score [19]: -0.0712
- composite z-score [20]: 1.61

SMILES: COc1ccccc1CN1C(=O)c2ccccc2[C@@]2(Cc3ccccc3N(CCCN(C)C)C2=O)[C@@H]1c1ccc(CO)cc1
- composite z-score [1]: 0.557
- z-score [2]: 0.431 (inactive)
- z-score [3]: -1.23 (inactive)
- z-score [4]: -1.35 (inactive)
- composite z-score [5]: 0.425
- z-score [6]: 0.276 (inactive)
- composite z-score [7]: -0.247
- composite z-score [8]: 0.395
- composite z-score [9]: 0.0593
- composite z-score [10]: -0.0612
- composite z-score [11]: 0.269
- composite z-score [12]: -0.169
- composite z-score [13]: -0.649
- z-score [14]: -0.706 (inactive)
- composite z-score [15]: 0.165
- composite z-score [16]: 0.0081
- composite z-score [17]: 0.237
- composite z-score [18]: 0.76
- composite z-score [19]: 1.05
- composite z-score [20]: 1.19

SMILES: CC(C)NC(=O)[C@@]1(Cc2ccccc2I)c2ccccc2C(=O)N(Cc2ccccc2Cl)[C@H]1c1ccc(CO)cc1
- composite z-score [1]: 1.51
- z-score [2]: 1.14 (inactive)
- z-score [3]: -0.199 (inactive)
- z-score [4]: 1.39 (inactive)
- composite z-score [5]: 2.59
- z-score [6]: -0.406 (inactive)
- composite z-score [7]: -0.0441
- composite z-score [8]: 0.607
- composite z-score [9]: 1.08
- composite z-score [10]: -0.0181
- composite z-score [11]: 0.972
- composite z-score [12]: 0.13
- composite z-score [13]: 0.156
- z-score [14]: -0.833 (inactive)
- composite z-score [15]: 1.1
- composite z-score [16]: 1.16
- composite z-score [17]: 0.355
- composite z-score [18]: 0.575
- composite z-score [19]: 0.533
- composite z-score [20]: 0.529

SMILES: CC[C@@H]1C=C(C(=O)O)[C@H](c2ccc(C)cc2)N1S(=O)(=O)c1ccc(C)cc1
- composite z-score [1]: 0.805
- z-score [2]: -1.23 (inactive)
- z-score [3]: 0.992 (inactive)
- z-score [4]: -0.564 (inactive)
- composite z-score [5]: 2.9
- z-score [6]: -0.552 (inactive)
- composite z-score [7]: -0.0654
- composite z-score [8]: 0.634
- composite z-score [9]: 0.939
- composite z-score [10]: -0.0557
- composite z-score [11]: 0.66
- composite z-score [12]: 0.0882
- composite z-score [13]: 0.335
- z-score [14]: 0.243 (inactive)
- composite z-score [15]: 0.227
- composite z-score [16]: 0.745
- composite z-score [17]: -0.0708
- composite z-score [18]: 0.534
- composite z-score [19]: -0.357
- composite z-score [20]: 0.236

SMILES: CCOc1cc(C(O)C2C=CC3C(=O)N(c4ccccc4)C(=O)C3N2Nc2ccc(C(C)C)cc2)ccc1O (stereo not given)
- composite z-score [1]: 1.55
- z-score [2]: 0.471 (inactive)
- z-score [3]: -1.28 (inactive)
- z-score [4]: 0.597 (inactive)
- composite z-score [5]: 3.42
- z-score [6]: -1.14 (inactive)
- composite z-score [7]: 0.0261
- composite z-score [8]: 0.107
- composite z-score [9]: 1.1
- composite z-score [10]: -0.0581
- composite z-score [11]: 1.5
- composite z-score [12]: 0.712
- composite z-score [13]: 1.01
- z-score [14]: 0.21 (inactive)
- composite z-score [15]: 0.726
- composite z-score [16]: 1.05
- composite z-score [17]: 0.147
- composite z-score [18]: 0.912
- composite z-score [19]: -0.332
- composite z-score [20]: 0.73

SMILES: CN(C)CCCCNC(=O)[C@@H]1C[C@@H]2C(=O)N[C@@H](CCCCN)C(=O)N2[C@@H]1c1ccc(O)cc1
- composite z-score [1]: 1.3
- z-score [2]: 0.184 (inactive)
- z-score [3]: 1.17 (inactive)
- z-score [4]: 3.58 (inactive)
- composite z-score [5]: 1.12
- z-score [6]: 0.813 (inactive)
- composite z-score [7]: 0.0864
- composite z-score [8]: 0.855
- composite z-score [9]: 0.159
- composite z-score [10]: 0.0552
- composite z-score [11]: 1.09
- composite z-score [12]: -0.0238
- composite z-score [13]: 0.309
- z-score [14]: -0.162 (inactive)
- composite z-score [15]: 0.41
- composite z-score [16]: 1.07
- composite z-score [17]: 0.606
- composite z-score [18]: 0.463
- composite z-score [19]: 1.26
- composite z-score [20]: 0.684

SMILES: CN1C(=O)C2C=CC(C(O)C=Cc3ccc([N+](=O)[O-])cc3)N(Nc3ccccc3)C2C1=O (stereo not given)
- composite z-score [1]: 1.51
- z-score [2]: -0.131 (inactive)
- z-score [3]: -1.18 (inactive)
- z-score [4]: -0.656 (inactive)
- composite z-score [5]: 1.62
- z-score [6]: -1.35 (inactive)
- composite z-score [7]: 0.0849
- composite z-score [8]: 0.577
- composite z-score [9]: 1.12
- composite z-score [10]: -0.0372
- composite z-score [11]: 0.967
- composite z-score [12]: 0.0403
- composite z-score [13]: -0.175
- z-score [14]: 1.21 (inactive)
- composite z-score [15]: 0.718
- composite z-score [16]: 1.15
- composite z-score [17]: 0.692
- composite z-score [18]: 1.06
- composite z-score [19]: 0.587
- composite z-score [20]: 1.02
